HCMV inh – human cytomegalovirus inhibition. hit rate 4.5% among 410,000. AID 1259415. HFF cells, HCMV-luciferase reporter, 72 h; active compounds read low. activity change, negative = inhibition, % at 57.5 µM; in the data active means activity change below about -60%; inconclusive means no clear call, values can overlap the other calls; inactive means above about -39%
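Compounds were evaluated in HFFs infected with an HCMV luciferase reporter virus (MOI 1 PFU/cell). Luciferase in lysates collected 72 h post infection served as the replication measure.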
HCV inhibitor – blocks hepatitis C virus. Potency, µM (highest dose often 41.8 µM), without a hit: at the highest dose activity change, negative = inhibition, usual class: inhibitors. hit rate 3.4% among 340,000. Huh7.5.1 HCVcc-Cre infection, luciferase reporter, 44 h; further: potency means the concentration at half of the fitted maximal effect
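After 44 h co-culture of compound, cells and HCVcc-Cre (~0.5 moi), substrate is added for 15 min at room temperature and luciferase measured over 15 sec. Cells were seeded at 1,000/well and pre-cultured 4 h.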
Lassa entry inh – blocks Lassa virus binding to or entry into cells | Lassa virus pseudotype entry inhibition, cell reporter | hit rate 1.2% among 300,000 | Potency, µM (doses to about 37.9 µM), without a hit: at the highest dose activity change, negative = inhibition, actives largely listed as inhibitors | AID 540256; calls by dose curve; tested in HEK293 cells; further: potency means the concentration at half of the fitted maximal effect; nearly all actives have a fitted effect of over 50% in size
Pf growth 48h – inhibits P. falciparum growth in the first generation, 48 h; hit rate 5.9% among 310,000; P. falciparum luciferase growth in erythrocytes, 48 h; Potency, µM (series often up to 28.7 µM), for inactives: at the highest dose activity change, negative = inhibition, usual class: inhibitors; AID 504832; further: potency means the concentration at half of the fitted maximal effect
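Firefly luciferase activity from engineered P. falciparum reports growth; inhibitors lower the luminescent signal. Cultures contained 2% hematocrit erythrocytes at 0.1% final parasitemia.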
Pf growth 96h – inhibits malaria parasite growth, 96 h. hit rate 6.9% among 320,000. Potency, µM (series often up to 28.7 µM), for inactives: top-dose activity change, negative = inhibition, most hits filed as inhibitors. P. falciparum luciferase reporter growth, 96 h; further: potency means the concentration at half of the fitted maximal effect
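Compounds incubated with erythrocytes infected by luciferase-expressing P. falciparum (2% hematocrit, 0.05% parasitemia final) for 96 hours, 37 C in 5% CO2. Growth inhibition scored as decreased luciferase luminescence.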
MARV entry inh – inhibitors of Marburg virus binding or cell entry. Marburg virus pseudotyped entry inhibition, cell reporter. Potency, µM (titrated, usually from 37.8 µM), without a hit: at the highest dose activity change, negative = inhibition, actives largely listed as inhibitors. hit rate 1.8% among 300,000; calls by dose curve; tested in HEK293 cells; further: potency means the concentration at half of the fitted maximal effect
* hit, by the source's call; i = inactive; u = inconclusive; x = not tested or not shown; ! = not active in a repeat; [ ] = dose if it differs, or a comment. Hits are enriched below; roughly 14% of the tested compounds scored in any of these assays. Unless noted, the call rests on the fitted dose curve; in most records, active means well fitted inhibition curve with a large enough effect; inconclusive means small, poorly fitted or top-dose-only effect, or another doubt; inactive means no such curve, though single readings can be large or run the other way. On the % scale 0 is the no-effect control and ±100 the full control effect.

SMILES	HCMV inh	HCV inhibitor	Lassa entry inh	Pf growth 48h	Pf growth 96h	MARV entry inh
O=C1NC(=O)/C(=C/c2ccc(N3CCOCC3)o2)N1	81.3	10.1%	-9.5%	1.47µM*	u	-6.4%
Cc1cccc(OCC(=O)NCC(=O)N/N=C/c2ccc(O)cc2O)c1	-26.2	u	x	10.4µM*	u	x
COC(=O)CC1(C(=O)OC)Oc2ccc(Br)cc2C(=O)N1c1cc(Cl)cc(Cl)c1 (configuration not stated)	30.5	u	14.8%	5.22µM*	9.28µM*	6.4%[46.1 µM]
Nc1c(C(=O)Nc2ccc(F)cc2)nnn1-c1cccc(C(F)(F)F)c1	u	-1.9%	u	13.6%	9.28µM*	10.8%[46.1 µM]
CC(Oc1ccc(F)cc1)C(=O)Nc1nc(-c2ccc(F)cc2)ns1 (configuration not stated)	-94.3*	x	1.6%[46.1 µM]	x	x	8.5%[46.1 µM]
O=P(O)(O)CP(=O)(O)O	x	x	x	11.7%	-7.1%	x
CN(C)c1ncnc2c1ncn2[C@H]1CN(Cc2ccc3c(c2)OCO3)C[C@@H](CO)O1	-0.4	x	x	x	x	x
O=C(NC1CCNCC1)C1CC1	11.7	4.3%	x	18.1%	45.6%	x
Cc1ccccc1NC(=O)c1c(NC(=O)Cc2ccccc2)sc2c1CCC2	-30.1	x	2.0%[46.1 µM]	x	x	x
Cc1ccccc1C(OCCN(C)C)c1ccccc1 (configuration not stated)	-26.9	u	u	41.4%	81.0%	12.6µM*!
CC1=NN(C(N)=S)C(=O)C1N=Nc1ccc(F)cc1 (configuration not stated)	-7.7	1.9%	x	1.85µM*	19.2%	x
Cc1ccc(S(=O)(=O)N2CCCCC2)cc1NC(=O)COC(=O)C1(C)CC1(Cl)Cl (configuration not stated)	0.0	6.1%	x	u	u	x
COc1ccc(C(O)c2ncc(-c3ccccc3)[nH]2)cc1F (configuration not stated)	-101.1*	x	x	x	x	x
COc1ccc(C(=O)O/N=C/c2c(C(F)(F)F)nn(C)c2SCc2ccccc2Cl)cc1	-82.1*	u	u	30.6%	-0.9%	u
CCOc1ccccc1Nc1nnc(-c2cc3cc(OC)ccc3oc2=O)s1	-1.7	x	u	x	x	x
COc1ccc(S(=O)(=O)N2CCOC23CCN(S(=O)(=O)c2ccc(Cl)cc2)CC3)cc1	-10.2	u	5.4%	11.7µM*	u	-13.9%
Cc1cc(NC(=O)Cn2c(=O)oc3cc(S(=O)(=O)N4CCCC4)ccc32)ccc1Br	-18.9	x	-22.2%[46.1 µM]	x	x	x
COc1ccc(C(O)c2ncc(-c3ccccc3Cl)[nH]2)cc1F (configuration not stated)	-101.6*	x	x	x	x	x
O=C(CC1Sc2ccccc2NC1=O)OCc1cc(=O)oc2cc(O)ccc12 (configuration not stated)	54.5	u	1.4%	-12.2%	4.65µM*	u
CC[n+]1c(/C=C2/C=C(C)CC(C)(C)C2)sc2ccc(OC)cc21	-86.5*	u	u	0.37µM*	36.0%	u
CC(=O)Nc1ccc(S(=O)(=O)N2CCN(CCCOc3ccccc3Cl)CC2)cc1	-67.2*	7.0%	21.7%	x	6.57µM*	21.1%
O=C(Cc1ccc(Cl)c(Cl)c1)Nc1ccccc1N1CCCC1	-22.1	u	x	-12.0%	11.7µM*	x
CCOC(=O)c1c(C)[nH]c(C)c1C(=O)COC(=O)Cc1n[nH]c(=O)c2ccccc12	u	12.7%	x	x	x	x
CCOc1ccc(N(Cc2ccc(OC)cc2)C(=O)c2ccco2)cc1	-26.3	-25.0%	u	u	1.3%	-7.8%[46.1 µM]
CCN(C(=O)CSc1nc2ccccc2n1CC(=O)N1CCCC(C)C1)c1ccccc1 (configuration not stated)	-10.4	x	21.3%[46.1 µM]	x	x	x
SMILES	HCMV inh	HCV inhibitor	Lassa entry inh	Pf growth 48h	Pf growth 96h	MARV entry inh
CC1(C)OC(=O)N(c2ccccc2)C12C=Cc1c(ccc3ccccc13)O2 (configuration not stated)	-15.0	-29.2%	-24.9%	13.1µM*	136.4%	-2.1%
Nc1sccc1C(=O)NC1CC1	-11.1	x	x	x	x	x
COc1ccccc1N1CCN(S(=O)(=O)c2cc3[nH]c(=O)c(=O)[nH]c3cc2C)CC1	42.4	13.8%	16.6%[46.1 µM]	9.28µM*	u	-1.9%[46.1 µM]
Cc1ccc(CN2CCc3c(OCC(=O)Nc4cc(C)ccc4C)cccc3C2=O)cc1	x	-10.4%	u	u	5.86µM*	-4.3%
O=C(CN1C(=O)c2cccc3cccc(c23)C1=O)N1CCN(Cc2ccc3c(c2)OCO3)CC1	-16.1	22.4µM*	-7.1%	-15.2%	-6.9%	-8.1%
CC[Se]CC[C@@H](N)C(=O)O	x	x	x	x	x	-8.1%
COc1cc(CNCCSc2nnnn2C)cc(Br)c1OCc1ccc(F)cc1	-5.9	10µM*	-12.2%	u	x	u
COC(=O)Cn1c(=O)c2c(nc3n2CCCN3CCc2ccccc2)n(C)c1=O	-64.0*	-0.7%	-0.8%[46.1 µM]	-13.8%	u	5.4%[46.1 µM]
CCOC(=O)N1CCC(NC(=O)c2cnn(-c3ccc(C)cc3C)c2C2CCN(C(=O)OC(C)(C)C)CC2)CC1	12.3	x	5.1%[46.1 µM]	x	x	x
CC(=O)c1ccc(N2CCN(C(=O)C3CCN(S(=O)(=O)c4cccc5nonc45)CC3)CC2)cc1	5.3	x	u	x	x	x
COc1cccc(-c2csc(N3CCN(C(=S)Nc4ccc(Cl)cc4)CC3)n2)c1	33.0	12.6µM*	-25.8%	u	10.4µM*	u
Cc1cc(=O)[nH]c(N/N=C/c2cc(C)n(CC(F)(F)F)c2C)n1	u	-19.0%	x	u	u	x
COc1ccc(-c2ccc(SC)nn2)cc1	-18.9	-11.3%	3.55µM*	i	i	u
Cc1ccc(-n2nc3c(=O)n(C(C)C(=O)NCc4ccco4)nc(C)c3c2C)cc1 (configuration not stated)	-26.1	-0.2%	10.0%[46.1 µM]	6.3%	5.9%	x
CCN1C(=NCCc2ccccn2)NC(c2cccc(C(F)(F)F)c2)C(C(=O)OC)=C1C (configuration not stated)	x	x	u	x	x	-20.4%[14.2 µM]
CN(C)c1ccc(CNC(=O)C2CCN(S(=O)(=O)c3ccc4[nH]c(=O)ccc4c3)CC2)cc1	22.7	x	-0.4%[46.1 µM]	x	x	x
N#Cc1cccc(Nc2c3c(nc4ccccc24)CCC3)c1	-16.7	u	u	u	-19.2%	u
COc1ccc(CCC(C)NC2CCCCCCC2)cc1 (configuration not stated)	u	-3.2%	u	29.9%	0.6%	u
CN1CCN(Cc2ccc(-c3ccc(Cl)cc3)o2)CC1	-9.2	14.1µM*	0.7%	-2.0%	x	u
CC(C)CC(=O)c1c[nH]c(C(=O)NCc2cccnc2)c1	0.0	3.6%	6.3%	10.4µM*	u	28.0%[46.1 µM]
COc1ccc(N(C(=O)/C=C/C(=O)Nc2cc(C)on2)C(C(=O)NC2CCCC2)c2ccccc2C)cc1 (configuration not stated)	-63.6*	u	u	9.28µM*	5.4%	9.2µM*
CC12CCC(O)CC1=CCC1C2CCC2(C)C(c3ccn[nH]3)CCC12 (configuration not stated)	-33.5	u	u	x	x	u
O=C(Cc1csc(NC(=O)Nc2cccc(Cl)c2)n1)NC1CCCC1	-27.8	u	-13.9%	u	28.5%	12.6µM*
CCN(CC(=O)Nc1c(C(=O)OC)[nH]c2ccccc12)c1ccc2c(c1)OCO2	1.5	u	-9.1%	10.4µM*	u	6.51µM*
COc1cc(O)c(C(CCN2CCN(c3ccccc3)CC2)c2ccc3c(c2)OCO3)c(OC)c1 (configuration not stated)	6.9	-13.5%[8.37 µM]	x	0.828µM*	0.329µM*	x

Screens (PubChem BioAssay)
